Measurements published in PubChem BioAssay (Tox21).
“And” between values parts separate entries of the source, which are not always exact repeats. Identical values can stand only once. Results filed as inconclusive are left out. Where a call stands in place of a potency, no number is given. Some compounds were tested as several samples or in several runs, with calls that do not always agree. The source made the active and inactive calls. Unless noted, calls come from the whole dose curve; as a rule, active = well fitted curve in the direction sought with a large enough effect in the repeat runs; inconclusive = weak or mixed curves; inactive = no such curve, though single readings can be large; an effect the other way counts as inactive or inconclusive.

Tests used:
[1] = qHTS assay to identify aromatase inhibitors - cell viability counter screen (AID 743084);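 note: cells stimulated with testosterone during compound exposure; nearly all actives have a fitted effect of over 55% in size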; note: potency is the fitted concentration of half-maximal effect
[2] = molecular target: Aryl hydrocarbon receptor (Homo sapiens) (UniProt P35869); assay: qHTS assay to identify small molecule that activate the aryl hydrocarbon receptor (AhR) signaling pathway (AID 743085); note: nearly all actives have a fitted effect of over 15% in size; note: potency is the fitted concentration of half-maximal effect;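 for activation: HG2L7.5c1 human HepG2 liver cells with stably integrated DRE-driven firefly reporter; series mostly up to about 70 µM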
In short: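 Stably transfected human liver carcinoma cells (HG2L7.5c1; 20 DRE-firefly luciferase) were incubated 5 h, dosed, and kept 24 h at 37C. Agonism was scored from increased luciferase luminescence.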

[3] = qHTS assay to identify small molecule that activate the aryl hydrocarbon receptor (AhR) signaling pathway - cell viability counter screen (AID 743086);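 note: HepG2 liver cells carrying the AhR DRE luciferase reporter; series mostly up to about 70 µM; nearly all actives have a fitted effect of over 45% in size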
In short: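 Cytotoxicity counter screen: CellTiter-Fluor signal (30 min, 37 C) in 4000 HepG2 cells/well carrying the DRE-luciferase reporter, following 24 h compound exposure at 37 C.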

[4] = molecular target: Peroxisome proliferator-activated receptor gamma (Homo sapiens) (UniProt P37231); assay: qHTS assay to identify small molecule agonists of the peroxisome proliferator-activated receptor gamma (PPARg) signaling pathway (AID 743094; active = well fitted activation curve with a large enough effect in the signal ratio in the repeat runs, not every such curve was filed as active; the % refers to the signal ratio)
In short: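 Cells from the PPARg UAS-bla HEK293H line are plated and incubated 5 h at 37C. Compounds in DMSO are pinned in and left 17 h at 37C. LiveBLAzer B/G substrate is then added for 1 h at room temperature before fluorescence is measured.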

[5] = qHTS assay to identify small molecule antagonists of the peroxisome proliferator-activated receptor gamma (PPARg) signaling pathway - cell viability counter screen (AID 743194); note: nearly all actives have a fitted effect of over 55% in size
In short: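 Viability was measured as CellTiter-Glo luminescence in GeneBLAzer PPARg UAS-bla HEK293H cells. These cells had been exposed 17 h at 37 C to compounds together with rosiglitazone at 50 nM final, with the beta-lactamase readout taken in the same wells.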

[6] = qHTS assay for small molecule agonists of the antioxidant response element (ARE) signaling pathway (AID 743202; active = well fitted activation curve with a large enough effect in the signal ratio in the repeat runs, not every such curve was filed as active; the % refers to the signal ratio; note: potency is the fitted concentration of half-maximal effect)
In short: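 Beta-lactamase reporter activity, read as fluorescence intensity, reflects ARE/Nrf2 pathway induction in HepG2 cells after 16 h compound exposure at 37 C; substrate loading was 2 h at room temperature.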

[7] = qHTS assay for small molecule activators of the heat shock response signaling pathway - cell viability counter screen (AID 743209); note: nearly all actives have a fitted effect of over 50% in size; note: potency is the fitted concentration of half-maximal effect
In short: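 Cytotoxicity counter screen run in parallel with the HSE beta-lactamase reporter, using the same wells. HeLa HSE-bla cells received compound for 5 h at 37 C; ATP-based CellTiter-Glo luminescence was measured after 30 min at room temperature.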

[8] = qHTS assay for small molecule activators of the heat shock response signaling pathway (AID 743210; active = well fitted activation curve with a large enough effect in the signal ratio in the repeat runs, with a control signal flat, not every such curve was filed as active; the % refers to the signal ratio;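 note: HeLa cells with beta-lactamase reporter driven by heat shock elements; series mostly up to about 63 µM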)
In short: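 Fluorescence from a cleaved B/G FRET substrate (2.5 h, room temp) reports HSE-driven beta-lactamase in HeLa cells treated 5 h at 37 C with DMSO-dissolved compounds.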

[9] = qHTS assay to identify small molecule agonists of the peroxisome proliferator-activated receptor delta (PPARd) signaling pathway - cell viability counter screen (AID 743211); note: nearly all actives have a fitted effect of over 55% in size; note: potency is the fitted concentration of half-maximal effect
In short: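 In the same wells used for beta-lactamase reporter measurement, cytotoxicity is scored by CellTiter-Glo. HEK293H PPARd-bla cells receive compound for 17 h at 37C following a 5 h settling period.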

[10] = molecular target: Peroxisome proliferator-activated receptor delta (Homo sapiens) (UniProt Q03181); assay: qHTS assay to identify small molecule agonists of the peroxisome proliferator-activated receptor delta (PPARd) signaling pathway (AID 743212; calls by dose curve)
In short: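 Steps: seed PPARd-bla HEK293H cells; incubate 5 h, 37 C, 5% CO2; add compounds in DMSO; incubate, 37 C; add LiveBLAzer B/G FRET substrate; hold 2 h at room temperature; measure fluorescence.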

[11] = qHTS assay to identify small molecule antagonists of the peroxisome proliferator-activated receptor delta (PPARd) signaling pathway - cell viability counter screen (AID 743213); note: nearly all actives have a fitted effect of over 50% in size
In short: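 Same-well viability: cells pre-incubated 5 h, dosed with compound plus 300 nM L165041, kept 17 h at 37 C, FRET substrate 2 h RT, then CellTiter-Glo 30 min RT and luminescence.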

[12] = molecular target: Peroxisome proliferator-activated receptor delta (Homo sapiens) (UniProt Q03181); assay: qHTS assay to identify small molecule antagonists of the peroxisome proliferator-activated receptor delta (PPARd) signaling pathway (AID 743215; active = well fitted inhibition curve with a large enough effect in the signal ratio in the repeat runs, not every such curve was filed as active; the % refers to the signal ratio;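 note: cells stimulated with agonist L165041 at 300 nM final during compound exposure; series mostly up to about 62 µM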)
In short: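 Cells: HEK293H with a UAS-driven beta-lactamase reporter responsive to PPARd. Compounds were co-added with L165041 (300 nM, final) and incubated 17 h at 37 C before a 2 h room-temperature FRET substrate step and fluorescence reading.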

[13] = molecular target: Bile acid receptor (Homo sapiens) (UniProt Q96RI1); assay: qHTS assay to identify small molecule antagonists of the farnesoid-X-receptor (FXR) signaling pathway (AID 743217; active = well fitted inhibition curve with a large enough effect in the signal ratio in the repeat runs, not every such curve was filed as active; the % refers to the signal ratio)
In short: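 Cells carrying a UAS-driven beta-lactamase reporter (GeneBLAzer FXR-UAS-bla HEK 293T) were plated and rested 5 h at 37 °C. Compounds in DMSO were added alongside chenodeoxycholic acid agonist at 50 uM final and left 16 h at 37 °C before FRET substrate readout.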

[14] = qHTS assay to identify small molecule agonists of the farnesoid-X-receptor (FXR) signaling pathway - cell viability counter screen (AID 743218); note: nearly all actives have a fitted effect of over 45% in size; note: potency is the fitted concentration of half-maximal effect
In short: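 Cells were seeded, left 5 h at 37 C and 5% CO2, then dosed with compound in DMSO for 16 h. After the beta-lactamase FRET read, CellTiter-Glo was added and luminescence measured 30 min later.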

[15] = molecular target: Bile acid receptor (Homo sapiens) (UniProt Q96RI1); assay: qHTS assay to identify small molecule agonists of the farnesoid-X-receptor (FXR) signaling pathway (AID 743220; active = well fitted activation curve with a large enough effect in the signal ratio in the repeat runs, not every such curve was filed as active; the % refers to the signal ratio)
In short: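 FXR-UAS-bla HEK 293T cells carrying a UAS-driven beta-lactamase reporter were plated for 5 h at 37C/5% CO2, then exposed to DMSO-dissolved Tox21 10K compounds for 16 h at 37C. A LiveBLAzer B/G FRET substrate was loaded for 2 h at room temperature before fluorescence reading.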

[16] = qHTS assay to identify small molecule antagonists of the farnesoid-X-receptor (FXR) signaling pathway - cell viability counter screen (AID 743221; active = well fitted cell-killing curve with a large enough effect in the repeat runs, not every such curve was filed as active; note: nearly all actives have a fitted effect of over 50% in size; note: potency is the fitted concentration of half-maximal effect)
In short: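 Here viability was scored by luminescence after CellTiter-Glo addition to wells already read for beta-lactamase. Prior treatment: compound plus CDCA (50 uM final), 16 h, 37 C, HEK 293T FXR-bla cells.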

[17] = molecular target: Vitamin D3 receptor (Homo sapiens) (UniProt P11473); assay: qHTS assay to identify small molecule agonists of the vitamin D receptor (VDR) signaling pathway (AID 743222; calls by dose curve)
In short: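 Cells carrying a VDR-driven beta-lactamase reporter are seeded at 2,000 per well and rested 4 h. Compounds in DMSO are added for 16 h at 37C, and FRET substrate fluorescence is measured after 2 h at room temperature.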

[18] = molecular target: Vitamin D3 receptor (Homo sapiens) (UniProt P11473); assay: qHTS assay to identify small molecule antagonists of the vitamin D receptor (VDR) signaling pathway (AID 743223; active = well fitted inhibition curve with a large enough effect in the signal ratio in the repeat runs, not every such curve was filed as active; the % refers to the signal ratio)
In short: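 Inhibition of agonist-driven VDR signalling is scored in VDR-bla cells: 3 nM final 1alpha,25-dihydroxyvitamin D3 plus compound, 16 h at 37C, then beta-lactamase detection by FRET substrate fluorescence after 2 h.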

[19] = qHTS assay for small molecule agonists of the antioxidant response element (ARE) signaling pathway - cell viability counter screen (AID 743203; calls by dose curve; note: nearly all actives have a fitted effect of over 55% in size)
In short: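 Cytotoxicity was tested in parallel with the ARE reporter screen. ARE-bla HepG2 cells were exposed to compounds for 16 hrs, and viability was taken from CellTiter-Glo luminescence.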

Aryl hydrocarbon receptor (Homo sapiens), sequence (P35869 whole entry, looked up): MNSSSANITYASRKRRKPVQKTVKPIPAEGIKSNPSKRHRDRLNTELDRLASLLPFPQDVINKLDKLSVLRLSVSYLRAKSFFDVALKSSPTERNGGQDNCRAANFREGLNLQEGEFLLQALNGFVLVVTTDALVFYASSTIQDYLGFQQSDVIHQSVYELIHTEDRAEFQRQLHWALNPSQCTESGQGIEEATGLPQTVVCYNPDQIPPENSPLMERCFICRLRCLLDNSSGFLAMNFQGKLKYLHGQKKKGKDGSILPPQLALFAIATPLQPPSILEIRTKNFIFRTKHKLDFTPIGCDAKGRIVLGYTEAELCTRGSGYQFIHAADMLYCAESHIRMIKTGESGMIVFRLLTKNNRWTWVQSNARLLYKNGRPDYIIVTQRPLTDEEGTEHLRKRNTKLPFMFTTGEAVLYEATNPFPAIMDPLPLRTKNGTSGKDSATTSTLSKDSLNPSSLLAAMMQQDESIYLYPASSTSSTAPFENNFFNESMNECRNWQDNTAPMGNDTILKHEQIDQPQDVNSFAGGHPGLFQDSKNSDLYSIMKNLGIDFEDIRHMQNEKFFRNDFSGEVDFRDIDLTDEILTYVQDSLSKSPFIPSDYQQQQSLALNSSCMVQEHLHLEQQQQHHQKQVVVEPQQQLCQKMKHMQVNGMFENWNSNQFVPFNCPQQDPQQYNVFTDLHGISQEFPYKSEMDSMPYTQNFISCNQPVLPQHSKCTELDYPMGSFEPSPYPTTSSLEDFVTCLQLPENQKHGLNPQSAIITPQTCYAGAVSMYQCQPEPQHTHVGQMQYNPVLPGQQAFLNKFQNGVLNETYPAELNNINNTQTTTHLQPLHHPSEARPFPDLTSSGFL
Bile acid receptor (Homo sapiens), sequence (Q96RI1 whole entry, looked up): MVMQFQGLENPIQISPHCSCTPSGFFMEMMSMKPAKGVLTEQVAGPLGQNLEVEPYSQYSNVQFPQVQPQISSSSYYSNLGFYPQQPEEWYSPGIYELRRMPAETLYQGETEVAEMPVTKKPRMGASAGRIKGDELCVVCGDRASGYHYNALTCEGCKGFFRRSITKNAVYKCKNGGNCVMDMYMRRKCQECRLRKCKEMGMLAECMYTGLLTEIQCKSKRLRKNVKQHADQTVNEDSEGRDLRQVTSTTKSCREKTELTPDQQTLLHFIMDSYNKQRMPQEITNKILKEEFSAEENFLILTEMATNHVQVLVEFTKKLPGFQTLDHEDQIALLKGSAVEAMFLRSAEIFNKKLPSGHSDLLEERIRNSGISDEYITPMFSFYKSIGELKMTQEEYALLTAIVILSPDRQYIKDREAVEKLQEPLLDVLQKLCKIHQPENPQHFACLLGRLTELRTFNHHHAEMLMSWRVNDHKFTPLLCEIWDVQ
Peroxisome proliferator-activated receptor gamma (Homo sapiens), sequence (P37231 whole entry, looked up): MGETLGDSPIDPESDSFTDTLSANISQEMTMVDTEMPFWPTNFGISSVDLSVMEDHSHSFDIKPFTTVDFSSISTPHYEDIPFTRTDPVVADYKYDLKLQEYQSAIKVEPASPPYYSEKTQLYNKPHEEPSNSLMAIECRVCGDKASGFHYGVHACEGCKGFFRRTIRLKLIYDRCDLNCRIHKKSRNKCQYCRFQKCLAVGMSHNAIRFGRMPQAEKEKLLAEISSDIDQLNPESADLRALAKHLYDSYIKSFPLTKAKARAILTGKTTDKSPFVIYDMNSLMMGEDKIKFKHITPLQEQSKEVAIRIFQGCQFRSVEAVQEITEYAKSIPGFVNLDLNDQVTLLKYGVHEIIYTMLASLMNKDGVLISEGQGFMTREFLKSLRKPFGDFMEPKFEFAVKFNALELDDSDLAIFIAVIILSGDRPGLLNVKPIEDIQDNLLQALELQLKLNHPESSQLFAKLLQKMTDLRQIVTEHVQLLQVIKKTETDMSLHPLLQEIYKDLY
Vitamin D3 receptor (Homo sapiens), sequence (P11473 whole entry, looked up): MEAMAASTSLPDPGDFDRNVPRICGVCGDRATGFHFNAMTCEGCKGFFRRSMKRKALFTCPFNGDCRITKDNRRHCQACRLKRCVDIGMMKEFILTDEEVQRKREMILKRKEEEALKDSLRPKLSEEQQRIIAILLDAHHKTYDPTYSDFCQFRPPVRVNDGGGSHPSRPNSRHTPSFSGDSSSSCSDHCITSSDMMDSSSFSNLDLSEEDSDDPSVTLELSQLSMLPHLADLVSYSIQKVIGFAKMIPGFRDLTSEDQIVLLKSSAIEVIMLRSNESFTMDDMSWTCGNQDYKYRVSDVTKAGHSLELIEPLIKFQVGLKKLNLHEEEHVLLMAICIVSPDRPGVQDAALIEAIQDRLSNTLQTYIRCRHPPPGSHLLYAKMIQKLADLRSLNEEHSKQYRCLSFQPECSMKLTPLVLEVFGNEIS
Peroxisome proliferator-activated receptor delta (Homo sapiens), sequence (Q03181 whole entry, looked up): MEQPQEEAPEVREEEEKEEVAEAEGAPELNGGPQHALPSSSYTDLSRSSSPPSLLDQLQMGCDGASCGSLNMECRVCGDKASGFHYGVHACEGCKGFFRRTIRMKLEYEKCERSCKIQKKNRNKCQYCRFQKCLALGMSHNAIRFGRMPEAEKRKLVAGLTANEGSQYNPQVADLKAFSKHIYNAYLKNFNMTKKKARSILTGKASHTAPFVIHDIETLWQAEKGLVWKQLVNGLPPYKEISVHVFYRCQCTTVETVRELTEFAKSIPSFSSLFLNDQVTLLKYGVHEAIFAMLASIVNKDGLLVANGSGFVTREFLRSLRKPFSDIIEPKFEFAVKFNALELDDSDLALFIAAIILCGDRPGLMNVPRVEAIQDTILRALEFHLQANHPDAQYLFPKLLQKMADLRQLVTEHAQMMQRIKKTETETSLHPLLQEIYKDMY

SMILES | Potency [1] | Potency [2] | outcome [3] | outcome [4] | outcome [5] | Potency [6] | Potency [7] | Potency [8] | Potency [9] | outcome [10] | outcome [11] | outcome [12] | outcome [13] | Potency [14] | outcome [15] | Potency [16] | outcome [17] | outcome [18] | Potency [19]
C=CCN=C=S | inactive | inactive | inactive | inactive | inactive | inactive | inactive | inactive | inactive | inactive | inactive | inactive | inactive | inactive | inactive | inactive | inactive | inactive | 
OCC(O)CCl (centres undefined) | inactive | inactive | inactive | inactive | inactive |  | inactive | inactive | inactive | inactive | inactive | inactive |  | inactive |  | inactive | inactive | inactive | inactive
Cc1ccc(N=C=O)cc1N=C=O | inactive | 25 µM (active) and 1.08 µM (active) | inactive | inactive | inactive | inactive | inactive |  | inactive |  | inactive |  |  | inactive |  | inactive | inactive | inactive | 
O=C(O)CCCc1ccc(N(CCCl)CCCl)cc1 | inactive and 30.6 µM (active) | inactive | inactive | inactive | inactive |  | inactive | inactive | inactive | inactive | inactive | inactive |  | inactive | inactive | inactive | inactive | inactive | inactive
O=C(O)Cc1ccccc1 | inactive | inactive | inactive | inactive | inactive | inactive | inactive | inactive | inactive |  | inactive |  |  | inactive | inactive | inactive | inactive | inactive | 
O=S(=O)(O)OOS(=O)(=O)O | inactive | inactive | inactive | inactive | inactive |  | inactive | inactive | inactive | inactive | inactive | inactive |  | inactive |  | inactive | inactive | inactive | inactive
COc1nc(NC(C)C)nc(NC(C)C)n1 | inactive | inactive | inactive | inactive | inactive |  | inactive | inactive | inactive | inactive | inactive | inactive |  | inactive | inactive | inactive | inactive | inactive | 
CN(C)C(=O)Cl | inactive | inactive | inactive | inactive | inactive |  | inactive | inactive | inactive | inactive | inactive | inactive |  | inactive |  | inactive | inactive | inactive | 
CCOP(=S)(OCC)Oc1cc(C)nc(C(C)C)n1 | inactive and 27.3 µM (active) | inactive and 6.86 µM (active) | inactive | inactive | inactive |  | inactive and 43.6 µM (active) | inactive | inactive and 54.9 µM (active) | inactive | inactive | inactive |  | inactive and 49 µM (active) |  | inactive and 43.6 µM (active) |  |  | 
CC[N+](=O)[O-] | inactive | inactive | inactive | inactive | inactive | inactive | inactive | inactive | inactive | inactive | inactive | inactive |  | inactive |  | inactive | inactive | inactive | 
COC(=O)Nc1cccc(OC(=O)Nc2cccc(C)c2)c1 | inactive | 27.3 µM (active) and 2.73 µM (active) | inactive | inactive | inactive | 48.6 µM (active) and inactive | inactive |  | inactive | inactive | inactive | inactive |  | inactive | inactive | inactive |  |  | inactive
CC(=O)/C=C/c1ccccc1 | inactive | inactive | inactive | inactive | inactive | inactive | inactive | inactive | inactive | inactive | inactive | inactive |  | inactive |  | inactive | inactive | inactive | 
Cc1cccc(C)c1NC(=O)CN1CCCC1=O | inactive | inactive | inactive | inactive | inactive | inactive | inactive |  | inactive | inactive | inactive | inactive |  | inactive | inactive | inactive |  |  | inactive
CN(C)C(=O)Nc1cccc(C(F)(F)F)c1 | inactive | inactive | inactive | inactive | inactive |  | inactive | inactive | inactive | inactive | inactive | inactive |  | inactive |  | inactive | inactive | inactive | inactive
O=C/C=C/c1ccccc1 | inactive | inactive | inactive | inactive | inactive |  | inactive | inactive | inactive | inactive | inactive | inactive |  | inactive |  | inactive | inactive | inactive | 
CCOP(=S)(OCC)Oc1ccc([N+](=O)[O-])cc1 | inactive | 31 µM (active) and 10.6 µM (active) | inactive | inactive | inactive |  | inactive | inactive | inactive | inactive | inactive | inactive |  | inactive |  | inactive |  |  | inactive
CCSC(=O)N1CCCCCC1 | inactive | inactive | inactive | inactive | inactive |  | inactive | inactive | inactive | inactive | inactive | inactive |  | inactive |  | inactive | inactive | inactive | inactive
CC(=O)C1CCOC1=O (centres undefined) | inactive | inactive | inactive | inactive | inactive | inactive | inactive | inactive | inactive | inactive | inactive | inactive |  | inactive | inactive | inactive | inactive | inactive | 
